These results are taken from PubChem BioAssay (EPA / NIEHS).

Active and inactive are the calls of the source. Rule for the calls: active = hit-call score of the fitted dose curve at least 0.9, where 1 is the maximum; inactive = score below 0.9.

Assay [1] can be described thus: ATG_CRE_CIS: Attagene CIS-FACTORIAL HepG2 Assay for human cAMP Responsive Element (CRE) binding protein 3 (AID 2282926). The conditions noted are these: HepG2 CRE cis-reporter, Attagene multiplexed mRNA; actives raise or lower the signal. In short, it runs like this: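 Capillary electrophoresis of 6-FAM-labelled, HpaI-digested PCR products quantified reporter transcripts. These came from HepG2 transiently transfected with cis-element reporters and exposed to test chemicals for 24 hours, with DMSO defining baseline activity.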

Assay [2] addresses CCAAT/enhancer-binding protein beta (Homo sapiens) (UniProt P17676). Briefly: ATG_C_EBP_CIS: Attagene CIS-FACTORIAL HepG2 Assay for human CCAAT/Enhancer Binding Protein (C/EBP) beta (AID 2282927). The conditions noted are these: HepG2 Attagene cis-factorial transcription factor reporter; actives raise or lower the signal. In short, it runs like this: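 Following a 24 h incubation with test chemical, transfected HepG2 cells yielded RNA whose reporter transcripts were quantified by RT-PCR and fluorescent capillary electrophoresis, with DMSO serving as baseline for bidirectional fitting.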

The target of assay [3] is Aryl hydrocarbon receptor (Homo sapiens) (UniProt P35869). Briefly: ATG_Ahr_CIS: Attagene CIS-FACTORIAL HepG2 Assay for human Aryl Hydrocarbon Receptor (Ahr) (AID 2282930). The note with it: HepG2 AhR cis-factorial reporter transcription; actives raise or lower the signal. In short, it runs like this: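 Values derive from bidirectional fitting against DMSO negative control. Underlying signal: cis-element reporter mRNA in transiently transfected HepG2, harvested 24 h post-dose and measured by RT-PCR plus capillary electrophoresis.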
Aryl hydrocarbon receptor (Homo sapiens), sequence (P35869 whole entry, looked up): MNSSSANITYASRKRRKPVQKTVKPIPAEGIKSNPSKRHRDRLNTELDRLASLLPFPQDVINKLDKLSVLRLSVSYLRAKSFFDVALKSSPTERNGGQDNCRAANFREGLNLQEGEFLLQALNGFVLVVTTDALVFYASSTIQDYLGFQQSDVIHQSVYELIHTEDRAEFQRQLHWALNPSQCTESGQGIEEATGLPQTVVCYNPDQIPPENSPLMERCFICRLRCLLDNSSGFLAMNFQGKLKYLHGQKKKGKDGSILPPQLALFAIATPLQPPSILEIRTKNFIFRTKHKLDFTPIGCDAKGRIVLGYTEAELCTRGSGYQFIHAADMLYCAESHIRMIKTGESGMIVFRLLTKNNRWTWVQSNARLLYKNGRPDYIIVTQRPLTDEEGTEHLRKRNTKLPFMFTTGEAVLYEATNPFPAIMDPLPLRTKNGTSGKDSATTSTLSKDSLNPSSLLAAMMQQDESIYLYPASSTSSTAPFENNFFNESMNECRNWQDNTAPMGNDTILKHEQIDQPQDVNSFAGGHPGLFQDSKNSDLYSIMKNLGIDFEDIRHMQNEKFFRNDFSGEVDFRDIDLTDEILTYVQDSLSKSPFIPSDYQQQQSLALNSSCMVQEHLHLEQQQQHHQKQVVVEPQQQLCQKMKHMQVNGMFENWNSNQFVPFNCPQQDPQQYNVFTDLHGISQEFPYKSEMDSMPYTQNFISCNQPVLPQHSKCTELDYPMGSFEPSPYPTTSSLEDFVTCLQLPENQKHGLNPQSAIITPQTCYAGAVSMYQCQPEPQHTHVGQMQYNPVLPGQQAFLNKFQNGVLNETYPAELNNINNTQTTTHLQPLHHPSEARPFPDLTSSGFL

A short description of assay [4]: ATG_AP_1_CIS: Attagene CIS-FACTORIAL HepG2 Assay for human Activator Protein 1 (AP-1) (AID 2282931). The conditions noted are these: HepG2 Attagene cis-factorial AP-1 reporter mRNA; actives raise or lower the signal. Summed up: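 Fluorescence of labelled PCR fragments separated by capillary electrophoresis gives reporter mRNA levels. HepG2 with transfected cis-regulated reporter units, 24 h exposure; DMSO serves as baseline for bidirectional curve fits.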

Assay [5] in a line: ATG_M_19_CIS: Attagene CIS-FACTORIAL HepG2 Assay for M19 Transcription Factor (Internal Marker) (AID 2282939). The conditions noted are these: HepG2 Attagene CIS-FACTORIAL M19 internal marker reporter; actives raise or lower the signal. Summed up:
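Background-control endpoint from a multiplexed HepG2 reporter panel. Cells carrying cis-regulated reporter constructs are treated 24 h, then reporter transcripts are amplified, fluorescently labelled and sized by capillary electrophoresis. DMSO defines baseline.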

Assay [6] in a line: ATG_GLI_CIS: Attagene CIS-FACTORIAL HepG2 Assay for human Zinc Finger Protein GLI1 (AID 2282945). The conditions noted are these: HepG2, Attagene cis-factorial reporter mRNA, GLI element; actives raise or lower the signal. In short, it runs like this: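 HepG2 cells transiently transfected with cis-promoter multiplexed reporter units report endogenous transcription factor activity. After 24 h chemical exposure, reporter mRNA was quantified by RT-PCR, 6-FAM labelling, HpaI digestion and capillary electrophoresis, with bidirectional fitting against DMSO.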

The target of assay [7] is Hypoxia-inducible factor 1-alpha (Homo sapiens) (UniProt Q16665). Kind of assay: ATG_HIF1a_CIS: Attagene CIS-FACTORIAL HepG2 Assay for human Hypoxia Inducible Factor 1 (HIF1A) (AID 2282951). The conditions noted are these: HepG2 Attagene cis-factorial HIF1a reporter transcription; actives raise or lower the signal. In short, it runs like this: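 HepG2, transient cis-reporter library, 24 h dosing. RNA → RT (oligo dT) → PCR → 6-FAM primer extension → HpaI → CE. Bidirectional curve fit vs DMSO.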
Hypoxia-inducible factor 1-alpha (Homo sapiens), sequence (Q16665 whole entry, looked up): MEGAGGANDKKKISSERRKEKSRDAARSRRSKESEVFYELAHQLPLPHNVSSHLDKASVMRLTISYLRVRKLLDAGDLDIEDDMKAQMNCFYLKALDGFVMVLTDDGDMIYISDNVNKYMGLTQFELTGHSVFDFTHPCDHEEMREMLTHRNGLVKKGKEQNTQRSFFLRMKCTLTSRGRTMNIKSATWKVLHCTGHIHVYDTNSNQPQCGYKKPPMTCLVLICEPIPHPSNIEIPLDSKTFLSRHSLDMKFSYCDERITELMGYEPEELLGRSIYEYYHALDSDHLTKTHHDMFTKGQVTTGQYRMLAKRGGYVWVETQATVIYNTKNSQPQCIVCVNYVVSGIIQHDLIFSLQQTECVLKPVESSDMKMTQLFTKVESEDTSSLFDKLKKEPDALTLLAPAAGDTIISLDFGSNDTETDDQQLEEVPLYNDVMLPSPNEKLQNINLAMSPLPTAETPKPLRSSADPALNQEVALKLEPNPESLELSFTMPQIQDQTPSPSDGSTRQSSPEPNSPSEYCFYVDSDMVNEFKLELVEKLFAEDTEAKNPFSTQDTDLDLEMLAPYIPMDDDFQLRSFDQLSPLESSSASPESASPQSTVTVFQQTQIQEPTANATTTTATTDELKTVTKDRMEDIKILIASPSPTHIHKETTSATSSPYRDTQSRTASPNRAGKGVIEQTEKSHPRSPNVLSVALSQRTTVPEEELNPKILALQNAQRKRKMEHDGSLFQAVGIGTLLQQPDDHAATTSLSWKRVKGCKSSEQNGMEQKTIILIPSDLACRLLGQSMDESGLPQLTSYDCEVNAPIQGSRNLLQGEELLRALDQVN

Assay [8] concerns the target Hepatocyte nuclear factor 6 (Homo sapiens) (UniProt Q9UBC0). Kind of assay: ATG_HNF6_CIS: Attagene CIS-FACTORIAL HepG2 Assay for human Hepatocyte Nuclear Factor 6 (HNF6) (AID 2282952). The note with it: HepG2 Attagene cis-factorial HNF6 reporter transcription; actives raise or lower the signal. Summed up: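 Activity values derive from bidirectional fitting against DMSO of reporter mRNA levels, measured by capillary electrophoresis of labelled RT-PCR products from HepG2 cells exposed 24 h.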

Assay [9] addresses Heat shock factor protein 1 (Homo sapiens) (UniProt Q00613). Kind of assay: ATG_HSE_CIS: Attagene CIS-FACTORIAL HepG2 Assay for human Heat Shock Transcription Factor 1 (HSE) (AID 2282953). The note with it: HepG2 HSE cis-reporter, Attagene RNA transcription; actives raise or lower the signal. Summed up:
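Cells were transfected with cis-element-driven reporter constructs, dosed for 24 h, then total RNA was reverse-transcribed and reporter cDNA amplified, FAM-labelled and digested with HpaI. Fragments were resolved by capillary electrophoresis; gain or loss was fitted against DMSO.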

Assay [10] can be described thus: ATG_TA_CIS: Attagene CIS-FACTORIAL HepG2 Assay for human TA Basal Promoter (AID 2282964). The conditions noted are these: HepG2 Attagene CIS-factorial TA basal promoter reporter; actives raise or lower the signal. Summed up:
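Steps: transfect HepG2 with MRTUs; dose 24 h; isolate RNA, DNase-treat, reverse-transcribe; PCR and FAM-label reporter cDNA; digest with HpaI 2h at 37 C; run capillary electrophoresis. Activity fitted both directions against DMSO.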

A short description of assay [11]: ATG_VDRE_CIS: Attagene CIS-FACTORIAL HepG2 Assay for human Vitamin D Receptor Element (VDRE) (AID 2282968). The note with it: HepG2 VDRE cis-reporter transcription, actives raise or lower the signal. In short, it runs like this:
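Steps: transfect HepG2 with multiple reporter transcription units; dose chemicals 24 h; isolate RNA; RT-PCR; label with 6-FAM primer extension; HpaI digest; capillary electrophoresis. Curves fitted both directions against DMSO.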

In assay [12] the target is X-box-binding protein 1 (Homo sapiens) (UniProt P17861). Kind of assay: ATG_Xbp1_CIS: Attagene CIS-FACTORIAL HepG2 Assay for human X-box Binding Protein 1 (XBP1) (AID 2282972). The conditions noted are these: HepG2 XBP1 cis-element reporter, Attagene multiplex; actives raise or lower the signal. In short, it runs like this:
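Changes in reporter transcript abundance, read by RT-PCR and capillary electrophoresis, reflect endogenous transcription factor activity. Transfected HepG2 cells received compound for 24 hours; DMSO defined baseline for bidirectional analysis.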

Assay [13] addresses Nuclear respiratory factor 1 (Homo sapiens) (UniProt Q16656). Briefly: ATG_NRF1_CIS: Attagene CIS-FACTORIAL HepG2 Assay for human Nuclear Respiratory Factor 1 (NRF1) Orphan Gene (AID 2282987). The note with it: HepG2 NRF1 cis-element reporter, Attagene multiplex; actives raise or lower the signal. Summed up:
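Human hepatoma HepG2 cells carrying transfected promoter-regulated reporter units were incubated with test chemicals for 24 h. Reporter transcripts were measured by RT-PCR plus capillary electrophoresis, and endpoints derived by bidirectional fitting with DMSO as baseline.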

For assay [14], the target named is Myc proto-oncogene protein (Homo sapiens) (UniProt P01106). Kind of assay: ATG_Myc_CIS: Attagene CIS-FACTORIAL HepG2 Assay for human Myelocytomatosis (Myc) Proto-Oncogene Transcription Factor (AID 2282990). The conditions noted are these: HepG2, Attagene cis-reporter transcription factor activity; actives raise or lower the signal. Summed up: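 Multiplexed cis-reporter transcription in HepG2 cells after 24 h chemical treatment. Reporter mRNA measured by RT-PCR and capillary electrophoresis fluorescence; activity fitted bidirectionally against DMSO control.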
Myc proto-oncogene protein (Homo sapiens), sequence (P01106 whole entry, looked up): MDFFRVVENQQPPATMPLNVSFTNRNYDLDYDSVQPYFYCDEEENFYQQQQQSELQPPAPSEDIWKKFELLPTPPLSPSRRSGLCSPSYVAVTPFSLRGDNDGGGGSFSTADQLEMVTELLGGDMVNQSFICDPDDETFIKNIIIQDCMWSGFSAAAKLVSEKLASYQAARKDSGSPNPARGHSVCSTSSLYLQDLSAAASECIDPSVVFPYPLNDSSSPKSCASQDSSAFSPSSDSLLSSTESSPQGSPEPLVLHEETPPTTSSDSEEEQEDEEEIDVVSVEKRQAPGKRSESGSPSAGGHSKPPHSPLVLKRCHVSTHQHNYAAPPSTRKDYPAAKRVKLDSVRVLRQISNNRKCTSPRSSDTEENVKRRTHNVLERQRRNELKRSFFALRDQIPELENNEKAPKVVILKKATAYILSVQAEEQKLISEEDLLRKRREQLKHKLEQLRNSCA

A short description of assay [15]: ATG_NRF2_ARE_CIS: Attagene CIS-FACTORIAL HepG2 Assay for human Nuclear Factor Erythroid 2 Related Factor 2 (NFR2) response to Antioxidant Response Elements (ARE) (AID 2282992). The note with it: HepG2 Attagene ARE/NRF2 reporter, transcription factor activity; actives raise or lower the signal. In short, it runs like this: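 Using transiently transfected HepG2 cells exposed for 24 h, reporter mRNA levels were determined by RT-PCR with fluorescent primer extension and capillary electrophoresis, analysed for gain or loss of signal against DMSO.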

Assay [16] is described as follows: ATG_Oct_MLP_CIS: Attagene CIS-FACTORIAL HepG2 Assay for human Octamer-Binding Transcription Factor (Oct) (AID 2282993). The conditions noted are these: HepG2 Attagene cis-factorial Oct reporter, mRNA; actives raise or lower the signal. In short, it runs like this: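 Multiplexed cis-reporter assay in human liver HepG2 cells, 24 h incubation. Reporter RNA amplified and labelled, then resolved by capillary electrophoresis; DMSO serves as negative control and baseline.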

In assay [17] the target is Cellular tumor antigen p53 (Homo sapiens) (UniProt P04637). Briefly: ATG_p53_CIS: Attagene CIS-FACTORIAL HepG2 Assay for human p53 Transcription Factor (AID 2282994). The conditions noted are these: HepG2 p53 cis-element reporter, Attagene mRNA; actives raise or lower the signal. Summed up:
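In HepG2 cells, reporter transcription units under cis-regulatory promoters were transiently introduced. Following 24 h treatment, RNA was processed to labelled, digested cDNA fragments read by capillary electrophoresis; fitting was bidirectional versus DMSO.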

Assay [18] is described as follows: ATG_E_Box_CIS: Attagene CIS-FACTORIAL HepG2 Assay for human Enhancer Box (E-box) (AID 2282936). The note with it: HepG2 E-box cis-reporter transcription, actives raise or lower the signal. In short, it runs like this: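 Endogenous transcription factor activity was sensed in human HepG2 liver cells through transfected cis-promoter reporter units. After 24 h of dosing, total RNA was reverse-transcribed and reporter cDNA resolved by capillary electrophoresis.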

A short description of assay [19]: ATG_M_06_CIS: Attagene CIS-FACTORIAL HepG2 Assay for M06 Transcription Factor (Internal Marker) (AID 2282950). The conditions noted are these: HepG2 Attagene CIS-FACTORIAL M06 internal marker reporter; actives raise or lower the signal. Summed up:
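Steps: transfect HepG2 with multiplexed cis-element reporter constructs; dose chemical 24 h; extract RNA with DNase treatment; reverse-transcribe, PCR-amplify, 6-FAM label, HpaI digest; separate fragments by capillary electrophoresis. Activity fitted both directions versus DMSO.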

A short description of assay [20]: ATG_BRE_CIS: Attagene CIS-FACTORIAL HepG2 Assay for human Bone Morphogenetic Protein (BMP) Response Element (BRE) (AID 2282933). The conditions noted are these: HepG2 BMP response element reporter, Attagene transcription factor profiling; actives raise or lower the signal. Summed up: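 Endogenous transcription factor activity at a BMP response element was monitored in transfected HepG2 cells 24 h after dosing. Fluorescent RT-PCR products were resolved by capillary electrophoresis, and activity was fitted in both directions versus DMSO.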

CCAAT/enhancer-binding protein beta (Homo sapiens), sequence (P17676 whole entry, looked up): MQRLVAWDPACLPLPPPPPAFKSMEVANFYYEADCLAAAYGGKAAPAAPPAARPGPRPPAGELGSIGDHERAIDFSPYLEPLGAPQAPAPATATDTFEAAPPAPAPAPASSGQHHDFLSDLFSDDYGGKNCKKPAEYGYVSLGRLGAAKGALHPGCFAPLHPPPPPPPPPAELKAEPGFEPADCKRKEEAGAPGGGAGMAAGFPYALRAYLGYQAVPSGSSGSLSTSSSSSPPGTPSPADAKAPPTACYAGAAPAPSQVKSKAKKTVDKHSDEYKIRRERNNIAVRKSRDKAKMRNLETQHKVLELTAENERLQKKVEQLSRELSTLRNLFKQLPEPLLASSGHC
X-box-binding protein 1 (Homo sapiens), sequence (P17861 whole entry, looked up): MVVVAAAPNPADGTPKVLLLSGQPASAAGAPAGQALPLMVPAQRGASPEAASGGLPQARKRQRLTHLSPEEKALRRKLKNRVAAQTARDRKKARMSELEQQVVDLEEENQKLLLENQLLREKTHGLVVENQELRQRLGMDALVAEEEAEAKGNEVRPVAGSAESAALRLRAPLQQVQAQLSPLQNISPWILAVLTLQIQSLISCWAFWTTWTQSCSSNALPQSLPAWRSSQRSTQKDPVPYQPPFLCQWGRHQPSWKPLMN
Nuclear respiratory factor 1 (Homo sapiens), sequence (Q16656 whole entry, looked up): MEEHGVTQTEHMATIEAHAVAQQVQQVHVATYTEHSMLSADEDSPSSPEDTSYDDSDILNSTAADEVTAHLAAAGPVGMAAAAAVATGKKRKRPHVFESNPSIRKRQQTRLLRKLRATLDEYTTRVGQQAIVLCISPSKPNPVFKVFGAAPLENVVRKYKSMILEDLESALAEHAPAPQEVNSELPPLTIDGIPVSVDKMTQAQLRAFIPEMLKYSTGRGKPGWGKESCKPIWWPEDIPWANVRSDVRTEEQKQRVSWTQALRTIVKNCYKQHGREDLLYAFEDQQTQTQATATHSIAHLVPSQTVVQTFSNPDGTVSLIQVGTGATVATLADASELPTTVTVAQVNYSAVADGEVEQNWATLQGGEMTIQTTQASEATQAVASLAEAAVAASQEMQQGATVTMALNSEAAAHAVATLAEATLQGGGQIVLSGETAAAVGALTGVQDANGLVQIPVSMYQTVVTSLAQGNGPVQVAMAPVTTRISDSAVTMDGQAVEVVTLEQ
Hepatocyte nuclear factor 6 (Homo sapiens), sequence (Q9UBC0 whole entry, looked up): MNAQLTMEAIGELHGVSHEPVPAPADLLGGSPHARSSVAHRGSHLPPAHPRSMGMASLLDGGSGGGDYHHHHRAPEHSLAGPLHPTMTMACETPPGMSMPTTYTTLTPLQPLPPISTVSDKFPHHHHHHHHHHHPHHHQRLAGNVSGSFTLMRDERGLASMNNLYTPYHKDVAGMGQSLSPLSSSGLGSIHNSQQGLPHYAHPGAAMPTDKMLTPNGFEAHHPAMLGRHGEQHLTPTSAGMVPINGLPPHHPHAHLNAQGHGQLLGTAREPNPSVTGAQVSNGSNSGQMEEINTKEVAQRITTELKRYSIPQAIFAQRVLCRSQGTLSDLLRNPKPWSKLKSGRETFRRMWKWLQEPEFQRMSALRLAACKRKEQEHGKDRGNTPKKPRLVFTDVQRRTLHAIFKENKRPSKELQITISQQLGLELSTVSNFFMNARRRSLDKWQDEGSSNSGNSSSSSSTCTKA
Cellular tumor antigen p53 (Homo sapiens), sequence (P04637 whole entry, looked up, the tested form may be a part): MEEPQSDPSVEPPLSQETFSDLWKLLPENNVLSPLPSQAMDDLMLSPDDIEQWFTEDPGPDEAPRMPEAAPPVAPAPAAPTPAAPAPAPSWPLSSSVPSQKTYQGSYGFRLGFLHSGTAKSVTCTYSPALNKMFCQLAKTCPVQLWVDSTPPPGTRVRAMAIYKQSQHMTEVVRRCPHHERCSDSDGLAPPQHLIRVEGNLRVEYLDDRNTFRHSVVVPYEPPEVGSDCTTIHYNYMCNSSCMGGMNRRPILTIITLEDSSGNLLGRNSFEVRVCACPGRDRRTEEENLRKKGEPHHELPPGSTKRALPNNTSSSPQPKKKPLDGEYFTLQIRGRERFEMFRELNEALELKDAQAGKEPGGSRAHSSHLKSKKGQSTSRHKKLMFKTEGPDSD
Heat shock factor protein 1 (Homo sapiens), sequence (Q00613 whole entry, looked up, the tested form may be a part): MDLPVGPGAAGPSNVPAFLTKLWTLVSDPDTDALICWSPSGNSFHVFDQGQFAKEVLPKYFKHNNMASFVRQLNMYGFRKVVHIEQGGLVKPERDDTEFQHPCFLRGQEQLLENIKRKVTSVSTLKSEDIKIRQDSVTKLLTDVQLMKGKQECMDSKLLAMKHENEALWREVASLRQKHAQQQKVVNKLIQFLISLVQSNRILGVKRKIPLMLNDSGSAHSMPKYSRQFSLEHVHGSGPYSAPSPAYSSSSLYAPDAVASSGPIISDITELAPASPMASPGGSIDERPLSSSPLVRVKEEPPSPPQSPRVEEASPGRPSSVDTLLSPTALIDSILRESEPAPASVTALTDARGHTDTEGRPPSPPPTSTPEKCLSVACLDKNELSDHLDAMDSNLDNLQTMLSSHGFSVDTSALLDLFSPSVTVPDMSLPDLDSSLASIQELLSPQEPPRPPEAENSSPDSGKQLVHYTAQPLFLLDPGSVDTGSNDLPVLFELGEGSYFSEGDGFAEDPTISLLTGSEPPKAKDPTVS

Usually AC50 stands for the concentration giving half of the maximal activity seen. With `O=[N+]([O-])c1cc(C(F)(F)F)c(Cl)c([N+](=O)[O-])c1Cl`, the outcome in [1], in assay [2], in assay [3], in assay [4], in assay [5] and in assay [6] was inactive. Moreover, the compound was called inactive in [7], in assay [8], in assay [10], in assay [12], in [13] and in [14]. Besides, the compound was called inactive in [16] and in assay [17]. The AC50 in assay [9] is 5.39 µM (active); in [11], 5.51 µM (active); in [15], 1.3 µM (active).
As to `COc1cc(OC)nc(Oc2cccc(Oc3nc(OC)cc(OC)n3)c2C(=O)O)n1`, the call in assay [1], in assay [2], in [4], in assay [18], in assay [5] and in [6] was inactive. Moreover, the call in [19], in assay [7], in assay [8], in assay [9], in [10] and in [11] was inactive. Moreover, the result in assay [12], in assay [14], in assay [15], in assay [16] and in assay [17] was inactive. In [3], the AC50 was 57.5 µM (active).
Regarding `[CH3][Sn]([CH3])([Cl])[Cl]`, the compound was called inactive in [1], in assay [2], in assay [3], in assay [18], in assay [5] and in assay [6]. Further, the outcome in assay [19], in [7], in [8], in assay [10], in assay [11] and in assay [12] was inactive. Further, the call in assay [13], in assay [14] and in assay [16] was inactive. The AC50 in assay [9] was 114 µM (active); in assay [15], 63.8 µM (active).
For `Cc1ncc(C[n+]2csc(CCO)c2C)c(N)n1`, the outcome in [1], in [3], in [4], in assay [20], in [18] and in [5] was inactive. The compound was classed as inactive in assay [19], in assay [8], in [10], in [11], in assay [12] and in assay [13]. Also, the result in assay [14], in assay [15], in assay [16] and in assay [17] was inactive.
Regarding `CC(=O)c1cc2c(cc1C)C(C)(C)C(C)CC2(C)C` (stereo not given), the AC50 is 72.4 µM (active) in [1]; 108 µM (active) in assay [2]; 26.6 µM (active) in [4]; 128 µM (active) in [5]; 75.5 µM (active) in [6]; 2.78 µM (active) in assay [7]. The AC50 in assay [8] is 171 µM (active); in assay [9], 116 µM (active); in assay [12], 66.6 µM (active); in [14], 60.9 µM (active); in [15], 26.7 µM (active); in assay [16], 64.3 µM (active). Also, the call in [10], in assay [11] and in assay [17] was inactive.
As for `C=COCCCl`, the result in assay [1], in [3], in [4], in [20], in assay [18] and in assay [5] was inactive. Besides, the outcome in assay [19], in [8], in assay [9], in assay [10], in [11] and in assay [12] was inactive. In addition, the compound was called inactive in assay [13], in assay [14], in assay [15], in assay [16] and in assay [17]. For the same compound, the concentration at half-maximal activity (AC50) in assay [7] is 48.5 µM (active).
On to `CN(C)N`, for which the result in [2], in assay [3], in assay [4], in assay [20], in [18] and in assay [5] was inactive. Moreover, the call in assay [6], in assay [19], in [7], in assay [8], in assay [9] and in assay [10] was inactive. In addition, the compound was called inactive in assay [11], in [12], in assay [13], in assay [14], in assay [15] and in assay [16]. For the same compound, the outcome in assay [17] was inactive.
